# In paper PMC7862700, “An all-to-all approach to the identification of sequence-specific readers for epigenetic DNA modifications on cytosine”:
# Legend:
# Assay in all cases: DAPPL (digital affinity profiling via proximity ligation, sequencing); 10 mM Tris-HCl pH 7.5, 50 mM NaCl, 1 mM DTT, 4% glycerol, room temperature, 30 min; GST-TFs on glutathione beads, 16-mer random dsDNA library, 0.1% formaldehyde crosslink after washing; high values mean tight binding
# Settings in all cases: protein: recombinant; tags: N-terminal GST; dsDNA, one strand shown
# ELK1 = target: T1, ELK1 (Homo sapiens, UniProt P19419 1-428)
# T1 sequence: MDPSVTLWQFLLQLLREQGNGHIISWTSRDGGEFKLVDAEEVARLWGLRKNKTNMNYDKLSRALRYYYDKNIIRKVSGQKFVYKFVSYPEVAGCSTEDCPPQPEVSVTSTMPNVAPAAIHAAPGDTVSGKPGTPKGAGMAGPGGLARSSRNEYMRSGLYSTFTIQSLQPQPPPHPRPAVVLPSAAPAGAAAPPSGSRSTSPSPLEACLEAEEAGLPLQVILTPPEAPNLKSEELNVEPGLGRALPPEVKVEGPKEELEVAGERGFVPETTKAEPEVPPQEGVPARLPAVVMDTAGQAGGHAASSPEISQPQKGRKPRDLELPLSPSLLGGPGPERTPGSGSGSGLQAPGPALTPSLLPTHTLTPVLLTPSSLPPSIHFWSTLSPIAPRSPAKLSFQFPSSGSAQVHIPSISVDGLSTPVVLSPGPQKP
# Method in brief: (§1)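 Human transcription factors fused to GST were expressed in yeast, captured on glutathione beads, given DNA barcodes and pooled with a GST-only negative control. Pools were incubated with 200 nmole of a 16-mer random double-stranded DNA library in Tris/NaCl/DTT/glycerol buffer at room temperature for 30 min. They were then washed, crosslinked with 0.1% formaldehyde, proximity-ligated (BsaI/T4 ligase, 1 h, 37 °C), PCR-amplified and sequenced on an Illumina NextSeq500. Binding signal is each 6-mer's read frequency for a factor divided by its frequency for the GST control.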
# GABPA = target: T2, GABPA (Homo sapiens, UniProt Q06546 1-454)
# T2 sequence: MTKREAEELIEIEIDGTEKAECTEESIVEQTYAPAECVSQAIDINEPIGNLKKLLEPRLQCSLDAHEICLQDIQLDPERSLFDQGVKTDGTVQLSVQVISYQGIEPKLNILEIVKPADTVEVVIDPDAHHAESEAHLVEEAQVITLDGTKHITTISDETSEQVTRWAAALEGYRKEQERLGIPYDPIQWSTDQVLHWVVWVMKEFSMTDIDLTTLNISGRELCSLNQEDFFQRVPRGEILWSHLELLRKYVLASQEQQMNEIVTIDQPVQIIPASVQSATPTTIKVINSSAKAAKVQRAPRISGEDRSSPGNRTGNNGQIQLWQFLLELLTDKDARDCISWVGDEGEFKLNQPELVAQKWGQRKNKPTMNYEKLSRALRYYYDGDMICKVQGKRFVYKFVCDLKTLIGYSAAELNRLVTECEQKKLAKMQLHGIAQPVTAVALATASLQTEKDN
# Method in brief: as §1
# ERG = target: T3, ERG (Homo sapiens, UniProt P11308 1-479)
# T3 sequence: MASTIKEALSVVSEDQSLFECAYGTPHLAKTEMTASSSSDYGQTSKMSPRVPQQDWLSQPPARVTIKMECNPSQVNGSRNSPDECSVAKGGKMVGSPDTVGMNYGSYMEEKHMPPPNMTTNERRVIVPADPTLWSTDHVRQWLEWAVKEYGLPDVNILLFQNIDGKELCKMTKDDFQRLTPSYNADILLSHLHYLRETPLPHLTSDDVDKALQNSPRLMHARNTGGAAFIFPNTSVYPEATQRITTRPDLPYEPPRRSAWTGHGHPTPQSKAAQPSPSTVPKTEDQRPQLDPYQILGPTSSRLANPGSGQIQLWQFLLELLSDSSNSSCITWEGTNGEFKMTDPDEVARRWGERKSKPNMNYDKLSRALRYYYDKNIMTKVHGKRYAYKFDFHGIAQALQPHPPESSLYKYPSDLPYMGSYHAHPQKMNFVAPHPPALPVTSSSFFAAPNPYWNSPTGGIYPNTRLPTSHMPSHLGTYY
# Method in brief: as §1
# ELF1 = ELF1 (Homo sapiens, UniProt P32519 1-619)
# ELF1, sequence (P32519 whole entry): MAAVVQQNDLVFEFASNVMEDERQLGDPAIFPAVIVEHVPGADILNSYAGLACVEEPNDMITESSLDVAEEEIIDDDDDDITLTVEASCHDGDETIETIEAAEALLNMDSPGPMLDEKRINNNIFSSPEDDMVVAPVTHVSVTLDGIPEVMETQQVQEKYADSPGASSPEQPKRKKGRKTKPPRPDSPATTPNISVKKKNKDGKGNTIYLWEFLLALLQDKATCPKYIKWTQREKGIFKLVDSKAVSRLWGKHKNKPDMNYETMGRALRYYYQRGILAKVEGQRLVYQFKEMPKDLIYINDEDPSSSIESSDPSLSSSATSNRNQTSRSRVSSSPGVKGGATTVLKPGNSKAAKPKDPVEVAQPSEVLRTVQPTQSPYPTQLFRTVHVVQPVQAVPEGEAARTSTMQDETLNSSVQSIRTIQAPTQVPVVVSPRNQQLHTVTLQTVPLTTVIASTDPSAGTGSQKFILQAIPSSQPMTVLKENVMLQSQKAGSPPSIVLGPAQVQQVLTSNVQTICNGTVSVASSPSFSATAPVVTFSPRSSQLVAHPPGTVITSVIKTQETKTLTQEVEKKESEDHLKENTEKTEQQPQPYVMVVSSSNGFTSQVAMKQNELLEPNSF
# Method in brief: as §1
# EHF = target: T4, EHF (Homo sapiens, UniProt Q9NZC4 1-300)
# T4 sequence: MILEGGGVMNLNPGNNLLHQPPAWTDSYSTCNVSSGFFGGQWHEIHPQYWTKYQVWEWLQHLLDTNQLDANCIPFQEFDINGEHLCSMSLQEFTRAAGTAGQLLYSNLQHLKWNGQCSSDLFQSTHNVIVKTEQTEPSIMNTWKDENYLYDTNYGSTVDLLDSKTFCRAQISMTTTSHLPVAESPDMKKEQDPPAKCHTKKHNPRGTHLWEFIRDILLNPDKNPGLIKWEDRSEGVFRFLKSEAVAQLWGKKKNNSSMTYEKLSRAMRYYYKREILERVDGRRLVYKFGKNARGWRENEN
# Method in brief: as §1
# SPIB = SPIB (Homo sapiens, UniProt Q01892 1-262)
# SPIB, sequence (Q01892 whole entry): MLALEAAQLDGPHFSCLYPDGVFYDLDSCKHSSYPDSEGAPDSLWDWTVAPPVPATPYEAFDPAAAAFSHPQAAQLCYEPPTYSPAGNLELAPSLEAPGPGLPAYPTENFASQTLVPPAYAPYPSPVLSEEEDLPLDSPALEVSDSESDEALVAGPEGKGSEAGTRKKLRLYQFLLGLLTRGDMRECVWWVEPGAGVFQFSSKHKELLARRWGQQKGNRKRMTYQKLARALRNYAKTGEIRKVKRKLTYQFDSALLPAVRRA
# Method in brief: as §1
# FEV = target: T5, FEV (Homo sapiens, UniProt Q99581 1-238)
# T5 sequence: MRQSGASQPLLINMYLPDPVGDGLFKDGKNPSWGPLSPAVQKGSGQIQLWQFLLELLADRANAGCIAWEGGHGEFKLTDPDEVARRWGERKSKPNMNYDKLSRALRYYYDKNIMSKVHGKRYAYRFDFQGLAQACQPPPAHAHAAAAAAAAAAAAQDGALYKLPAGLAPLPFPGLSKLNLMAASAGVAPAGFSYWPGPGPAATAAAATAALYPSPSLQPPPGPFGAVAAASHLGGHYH
# Method in brief: as §1
# ETV5 = ETV5 (Homo sapiens, UniProt P41161 1-510)
# ETV5, sequence (P41161 whole entry): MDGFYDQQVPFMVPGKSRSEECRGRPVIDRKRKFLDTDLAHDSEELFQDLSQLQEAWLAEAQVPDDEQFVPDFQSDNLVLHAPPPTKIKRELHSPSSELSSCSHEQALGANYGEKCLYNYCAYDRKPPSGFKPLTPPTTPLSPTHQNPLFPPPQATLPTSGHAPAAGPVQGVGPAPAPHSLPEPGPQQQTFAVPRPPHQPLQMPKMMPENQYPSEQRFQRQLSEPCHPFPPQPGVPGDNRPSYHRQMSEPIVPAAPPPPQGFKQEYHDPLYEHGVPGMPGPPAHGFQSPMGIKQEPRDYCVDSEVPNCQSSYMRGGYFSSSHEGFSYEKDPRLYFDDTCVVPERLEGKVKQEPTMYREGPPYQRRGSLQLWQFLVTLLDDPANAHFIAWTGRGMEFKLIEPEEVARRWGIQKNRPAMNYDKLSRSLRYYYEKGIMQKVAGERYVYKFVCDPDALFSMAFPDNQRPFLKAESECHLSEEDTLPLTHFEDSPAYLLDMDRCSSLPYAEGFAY
# Method in brief: as §1
# ELK4 = target: T6, ELK4 (Homo sapiens, UniProt P28324-2 1-405)
# T6 sequence: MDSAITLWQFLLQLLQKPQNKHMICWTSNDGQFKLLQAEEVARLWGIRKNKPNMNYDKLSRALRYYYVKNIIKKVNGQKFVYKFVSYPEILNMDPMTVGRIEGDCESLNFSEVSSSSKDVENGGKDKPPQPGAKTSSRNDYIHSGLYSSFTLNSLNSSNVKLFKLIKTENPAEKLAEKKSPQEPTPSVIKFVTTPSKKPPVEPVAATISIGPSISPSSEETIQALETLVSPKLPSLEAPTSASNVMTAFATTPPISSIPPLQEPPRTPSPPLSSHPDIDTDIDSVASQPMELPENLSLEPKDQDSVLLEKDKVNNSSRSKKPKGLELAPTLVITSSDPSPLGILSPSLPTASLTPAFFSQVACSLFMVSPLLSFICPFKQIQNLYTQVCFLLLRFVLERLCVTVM
# Method in brief: as §1
# ELF3 = target: T7, ELF3 (Homo sapiens, UniProt P78545 1-371)
# T7 sequence: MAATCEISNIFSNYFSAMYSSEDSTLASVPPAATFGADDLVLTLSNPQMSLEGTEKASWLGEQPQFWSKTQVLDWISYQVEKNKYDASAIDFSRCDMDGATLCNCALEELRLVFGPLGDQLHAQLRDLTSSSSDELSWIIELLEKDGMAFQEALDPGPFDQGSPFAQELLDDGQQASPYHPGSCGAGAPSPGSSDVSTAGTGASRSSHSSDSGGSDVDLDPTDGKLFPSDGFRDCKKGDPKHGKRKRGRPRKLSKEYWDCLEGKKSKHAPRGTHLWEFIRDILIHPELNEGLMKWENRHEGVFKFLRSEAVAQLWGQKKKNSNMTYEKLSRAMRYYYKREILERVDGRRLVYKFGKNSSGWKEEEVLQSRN
# Method in brief: as §1
# ETV1 = ETV1 (Homo sapiens, UniProt P50549 1-477)
# ETV1, sequence (P50549 whole entry): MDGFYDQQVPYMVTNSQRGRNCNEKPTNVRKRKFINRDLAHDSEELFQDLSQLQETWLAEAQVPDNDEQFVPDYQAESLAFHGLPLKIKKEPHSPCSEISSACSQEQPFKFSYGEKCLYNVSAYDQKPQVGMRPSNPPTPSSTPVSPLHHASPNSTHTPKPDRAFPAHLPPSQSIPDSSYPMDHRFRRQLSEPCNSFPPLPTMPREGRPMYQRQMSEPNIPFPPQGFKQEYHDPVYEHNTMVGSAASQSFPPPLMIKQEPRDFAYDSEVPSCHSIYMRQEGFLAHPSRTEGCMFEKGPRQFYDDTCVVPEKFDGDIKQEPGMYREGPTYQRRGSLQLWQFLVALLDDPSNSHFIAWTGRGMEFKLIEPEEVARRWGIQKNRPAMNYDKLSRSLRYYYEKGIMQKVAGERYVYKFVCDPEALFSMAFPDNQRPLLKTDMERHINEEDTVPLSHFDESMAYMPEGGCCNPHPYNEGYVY
# Method in brief: as §1
# ERF = target: T8, ERF (Homo sapiens, UniProt P50548 1-548)
# T8 sequence: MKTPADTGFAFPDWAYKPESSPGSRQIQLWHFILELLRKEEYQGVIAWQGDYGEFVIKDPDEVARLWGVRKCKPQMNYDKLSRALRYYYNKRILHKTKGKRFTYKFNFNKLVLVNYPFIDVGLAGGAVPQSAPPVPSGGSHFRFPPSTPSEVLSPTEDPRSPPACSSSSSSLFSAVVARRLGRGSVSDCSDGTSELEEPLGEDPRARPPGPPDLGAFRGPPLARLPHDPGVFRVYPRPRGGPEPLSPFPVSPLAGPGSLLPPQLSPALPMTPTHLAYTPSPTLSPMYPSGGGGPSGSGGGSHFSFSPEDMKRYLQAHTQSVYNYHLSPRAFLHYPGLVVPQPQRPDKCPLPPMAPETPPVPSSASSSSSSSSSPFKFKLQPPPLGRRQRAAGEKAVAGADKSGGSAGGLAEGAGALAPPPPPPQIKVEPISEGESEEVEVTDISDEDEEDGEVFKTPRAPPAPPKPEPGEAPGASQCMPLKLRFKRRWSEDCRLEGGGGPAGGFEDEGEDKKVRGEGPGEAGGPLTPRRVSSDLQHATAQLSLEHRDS
# Method in brief: as §1
# ETV3L = target: T9, ETV3L (Homo sapiens, UniProt Q6ZN32 1-361)
# T9 sequence: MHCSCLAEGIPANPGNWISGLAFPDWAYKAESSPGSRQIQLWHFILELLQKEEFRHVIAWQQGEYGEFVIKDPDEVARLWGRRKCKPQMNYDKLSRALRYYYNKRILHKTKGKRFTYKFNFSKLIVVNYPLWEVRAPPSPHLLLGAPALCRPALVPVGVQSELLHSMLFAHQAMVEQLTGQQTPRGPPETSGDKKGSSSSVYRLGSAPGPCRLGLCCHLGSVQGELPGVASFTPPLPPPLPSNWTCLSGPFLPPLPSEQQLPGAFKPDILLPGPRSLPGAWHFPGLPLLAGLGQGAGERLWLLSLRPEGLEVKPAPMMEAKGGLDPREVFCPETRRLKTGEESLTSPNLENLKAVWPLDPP
# Method in brief: as §1
# ETS2 = target: T10, ETS2 (Homo sapiens, UniProt P15036 1-469)
# T10 sequence: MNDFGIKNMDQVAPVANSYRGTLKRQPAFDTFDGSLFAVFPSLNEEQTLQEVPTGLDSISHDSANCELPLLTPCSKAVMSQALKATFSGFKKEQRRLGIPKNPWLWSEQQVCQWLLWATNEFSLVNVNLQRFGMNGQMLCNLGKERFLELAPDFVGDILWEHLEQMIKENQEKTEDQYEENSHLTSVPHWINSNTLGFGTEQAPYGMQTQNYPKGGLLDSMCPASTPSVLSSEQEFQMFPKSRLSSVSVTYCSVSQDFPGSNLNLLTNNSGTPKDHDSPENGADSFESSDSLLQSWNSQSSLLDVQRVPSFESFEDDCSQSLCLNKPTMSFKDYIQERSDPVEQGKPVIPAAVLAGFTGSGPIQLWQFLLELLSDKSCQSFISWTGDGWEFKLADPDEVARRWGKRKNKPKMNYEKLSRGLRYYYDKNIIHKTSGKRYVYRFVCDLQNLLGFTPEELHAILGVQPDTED
# Method in brief: as §1
# SPDEF = target: T11, SPDEF (Homo sapiens, UniProt O95238 1-335)
# T11 sequence: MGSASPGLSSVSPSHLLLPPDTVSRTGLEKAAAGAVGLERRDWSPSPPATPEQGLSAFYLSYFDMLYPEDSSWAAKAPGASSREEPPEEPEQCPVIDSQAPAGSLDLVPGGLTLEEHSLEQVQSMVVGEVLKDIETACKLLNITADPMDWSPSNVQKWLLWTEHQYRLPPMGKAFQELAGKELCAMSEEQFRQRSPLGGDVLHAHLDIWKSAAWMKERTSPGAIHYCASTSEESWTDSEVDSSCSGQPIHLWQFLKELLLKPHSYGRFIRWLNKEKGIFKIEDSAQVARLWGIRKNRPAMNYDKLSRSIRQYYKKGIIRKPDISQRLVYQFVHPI
# Method in brief: as §1
# ETV7 = target: T12, ETV7 (Homo sapiens, UniProt Q9Y603 1-341)
# T12 sequence: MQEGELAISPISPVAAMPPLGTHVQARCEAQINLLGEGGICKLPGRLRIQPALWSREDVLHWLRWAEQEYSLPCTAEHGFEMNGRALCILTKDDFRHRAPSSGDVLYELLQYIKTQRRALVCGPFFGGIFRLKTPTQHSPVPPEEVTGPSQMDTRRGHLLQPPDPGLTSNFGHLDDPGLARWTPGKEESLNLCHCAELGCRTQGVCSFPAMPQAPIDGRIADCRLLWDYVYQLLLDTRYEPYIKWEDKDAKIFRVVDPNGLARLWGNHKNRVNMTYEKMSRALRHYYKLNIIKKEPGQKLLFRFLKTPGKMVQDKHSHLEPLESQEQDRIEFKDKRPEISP
# Method in brief: as §1
# ETV3 = target: T13, ETV3 (Homo sapiens, UniProt P41162-2 1-143)
# T13 sequence: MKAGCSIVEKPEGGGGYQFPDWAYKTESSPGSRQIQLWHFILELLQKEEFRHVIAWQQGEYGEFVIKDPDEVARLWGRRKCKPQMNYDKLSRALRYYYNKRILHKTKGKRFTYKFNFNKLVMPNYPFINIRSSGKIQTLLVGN
# Method in brief: as §1
sequence,measurement,setting,value
AGCGAT,binding signal,ELK1,"1.11 fold enrichment (6-mer frequency, TF over GST control)"
same,binding signal,GABPA,"1.07 fold enrichment (6-mer frequency, TF over GST control)"
same,binding signal,ERG,"1.06 fold enrichment (6-mer frequency, TF over GST control)"
same,binding signal,ELF1,"1.09 fold enrichment (6-mer frequency, TF over GST control)"
same,binding signal,EHF,"1.07 fold enrichment (6-mer frequency, TF over GST control)"
same,binding signal,SPIB,"1.02 fold enrichment (6-mer frequency, TF over GST control)"
same,binding signal,FEV,"1.05 fold enrichment (6-mer frequency, TF over GST control)"
same,binding signal,ETV5,"1.14 fold enrichment (6-mer frequency, TF over GST control)"
same,binding signal,ELK4,"1.07 fold enrichment (6-mer frequency, TF over GST control)"
same,binding signal,ELF3,"1.2 fold enrichment (6-mer frequency, TF over GST control)"
same,binding signal,ETV1,"1.02 fold enrichment (6-mer frequency, TF over GST control)"
same,binding signal,ERF,"1.09 fold enrichment (6-mer frequency, TF over GST control)"
same,binding signal,ETV3L,"1.1 fold enrichment (6-mer frequency, TF over GST control)"
same,binding signal,ETS2,"1.09 fold enrichment (6-mer frequency, TF over GST control)"
same,binding signal,SPDEF,"1.08 fold enrichment (6-mer frequency, TF over GST control)"
same,binding signal,ETV7,"1.09 fold enrichment (6-mer frequency, TF over GST control)"
same,binding signal,ETV3,"1.02 fold enrichment (6-mer frequency, TF over GST control)"
